ChEMBL document CHEMBL4296182, “CO-ADD screening of NIH NCI Diversity Set V”
For part of these data: Potency and affinity values are given separately.

What was measured:
Staphylococcus aureus = test: Antibacterial activity against Staphylococcus aureus MRSA ATCC 43300 (CO-ADD:GP_020); MIC in CAMBH media using NBS plates, by Resazurin F(560/590); assay type: functional; settings: Concentration 20 uM, ASSAY_TEST Inhibition of Bacterial Growth, detection method Resazurin, Fluorescence (ex560/em590), MEDIA CAMHB, plate type 384well, CORNING #3640, time 18 hr
Acinetobacter baumannii = test: Antibacterial activity against Acinetobacter baumannii ATCC 19606 (CO-ADD:GN_034); MIC in CAMBH media using NBS plates, by Resazurin F(560/590); assay type: functional; settings: Concentration 20 uM, ASSAY_TEST Inhibition of Bacterial Growth, detection method Resazurin, Fluorescence (ex560/em590), MEDIA CAMHB, plate type 384well, CORNING #3640, time 18 hr
Escherichia coli = test: Antibacterial activity against Escherichia coli ATCC 25922 (CO-ADD:GN_001); MIC in CAMBH media using NBS plates, by Resazurin F(560/590); assay type: functional; settings: Concentration 20 uM, ASSAY_TEST Inhibition of Bacterial Growth, detection method Resazurin, Fluorescence (ex560/em590), MEDIA CAMHB, plate type 384well, CORNING #3640, time 18 hr
Klebsiella pneumoniae = settings: Concentration 20 uM; ASSAY_TEST Inhibition of Bacterial Growth; detection method Absorption (OD600); MEDIA CAMHB; plate type 384well; NBS; CORNING #3640; time 18 hr
Candida albicans = settings: 20 µM
Cryptococcus neoformans = settings: Concentration 20 uM; ASSAY_TEST Inhibition of Fungal Growth; detection method Resazurin; Absorption (OD600-OD570); plate type 384well; NBS; CORNING #3640

| SMILES | Inhibition (Staphylococcus aureus) | Inhibition (Acinetobacter baumannii) | Inhibition (Escherichia coli) | Inhibition (Klebsiella pneumoniae) | Inhibition (Candida albicans) | Inhibition (Cryptococcus neoformans) |
| --- | --- | --- | --- | --- | --- | --- |
| Cc1nnc(-n2cccc2)s1 | 4.2% | -10.69% | 7.04% | -0.01% | 2.45% | -10.77% |
| Cc1cccc2c1c1ccc3c(c1n2C)C(=O)C=CC3=O | -3.83% | -13.4% | 14.66% | 10.43% | 16.9% | 1.61% |
| Cc1cc(NC(=O)Nc2cc(F)ccc2F)no1 | -1.77% | -0.21% | 10.41% | 7.53% | 2.67% | -5.29% |
| O[C@@H](c1cc(-c2ccc(C(F)(F)F)cc2)nc(C(F)(F)F)c1)[C@H]1CCCCN1 | 4.92% | 7.22% | 8.91% | 19.18% | 3.72% | -3.44% |
| CN1C(=O)CC2(C)C1=CCc1scnc12 (centres undefined) | 8.85% | 8.37% | 0.52% | 4.25% | 2.6% | -1.43% |
| CCOC(=O)c1cnn2c(SC)ncnc12 | 10.61% | 5.37% | -2.6% | 12.61% | 5.51% | -8.81% |
| O=C1C2C3C=CC(O3)C2C(=O)N1Nc1ccccc1 (centres undefined) | -4% | 10.94% | -0.67% | 8.39% | 1.05% | -2.5% |
| COc1cc(S(N)(=O)=O)c(OC)cc1N | 4.84% | -10.8% | 11.54% | 5.18% | 1.19% | -0.85% |
| Cc1ccc(Cl)cc1NC(=O)N(C)CCO | -6.32% | 12.85% | -9.79% | 13.54% | 6.98% | -5.5% |
| CCOc1nsc(OCC)n1 | 10.98% | -19.84% | 11.82% | -1.83% | 5.3% | -10.38% |
| Cc1cc(C)c2c(SC(C)C)nc(N)nc2n1 | -0.52% | -6.63% | 2.33% | 4.23% | 0.54% | -10.66% |
| CCSc1nc(C)c(C)c(O)n1 | -7.95% | -12.73% | 10.67% | 6.61% | 2.45% | -10.18% |
| ON=C(NCc1ccccc1)c1ccccc1 | -15.15% | 6.48% | -18.65% | 2.92% | -0.43% | 19.05% |
| COc1cnc(SC)nc1Nc1ccc(C#N)cc1 | 3.83% | 28.01% | 14.33% | 23.54% | 4.47% | -3.99% |
| Nc1cc([N+](=O)[O-])ccc1Nc1ccc(O)cc1 | -9.75% | -11.21% | 0.26% | 0.39% | 3.23% | -0.22% |
| CC(=O)OCC1OC(COC(C)=O)(c2ccc(C)cc2)C(OC(C)=O)C1OC(C)=O (centres undefined) | -7.68% | -11.43% | 15.38% | 10.58% | -0.8% | -5.49% |
| O=C(O)c1ccccc1-c1ccccc1C(=O)Nc1ccc2oc(=O)c3ccccc3c2c1 | 4.75% | -2.77% | -0.87% | 11.43% | 17.8% | -3.99% |
| CCOC(=O)Nc1c(Cl)n(C)c(=O)n(C)c1=O | -8.24% | 9.75% | -16.55% | 17.7% | 6.3% | 20.83% |
| CC(=O)[C@H]1CC[C@H]2[C@@H]3CCC4=CC(=O)C=C[C@]4(C)[C@H]3C(=O)C[C@]12C | 11.15% | -7.04% | -4.55% | 23.74% | 4.8% | -6.32% |
| COc1cc(CCC(=O)O)on1 | 9.35% | -6.5% | 10.23% | 8.1% | -0.47% | -11.79% |
| COC(=O)CC1OCC=C2CN3CCC45C6=CC(=O)C(=O)C([N+](=O)[O-])=C6NC4C1C2CC35 (centres undefined) | 12.88% | -13.17% | 11.73% | 18.83% | -2.29% | -2.47% |
| CN(C)CCCN1c2ccc3ccccc3c2Sc2cccc(Cl)c21 | -10.96% | 0.47% | 9.47% | 8.34% | 0.69% | 12.55% |
| Oc1ccnc2c(Cl)cccc12 | 7.28% | 2.93% | -8.1% | 5.9% | 3.54% | 14.14% |
| CC1=CC(C)(C)N=C(S)N1c1cccc2cc(S(=O)(=O)O)ccc12 | -5.5% | 9.59% | -20.55% | 7.04% | 8.59% | 39.69% |
| c1ccc(-c2cn3ccccc3n2)cc1 | 26.82% | -4.96% | 13.79% | 17.46% | -0.09% | -2.58% |

| SMILES | Inhibition (Staphylococcus aureus) | Inhibition (Acinetobacter baumannii) | Inhibition (Escherichia coli) | Inhibition (Klebsiella pneumoniae) | Inhibition (Candida albicans) | Inhibition (Cryptococcus neoformans) |
| --- | --- | --- | --- | --- | --- | --- |
| CC(NC(=O)c1ccc(Cl)c(Cl)c1)c1ccc(-c2ccccc2)cc1 (centres undefined) | 12.08% | 7.23% | 12.06% | 14.03% | -5.14% | -10.74% |
| CCOC(=O)Nc1ccc2nc(N3CCCCCC3)sc2c1 | 14.81% | 14.56% | 8.66% | 9.37% | 0.84% | -12.19% |
| CC(O)c1nc2c(c(=O)n(C)c(=O)n2C)n1C (centres undefined) | -5.57% | -6.98% | 6.75% | 7.56% | -1.01% | -6.24% |
| O=C(O)c1cc(Cl)nnc1O | 15.87% | -4.6% | 13.02% | -7.82% | -1.79% | -6.94% |
| Cc1cc(C)n(C(=N)NC(=O)c2ccc([N+](=O)[O-])cc2)n1 | 1.83% | 1.39% | -7.33% | 8.27% | 3.88% | 44.63% |
| Cc1ccc(NC(=O)Nc2c(Cl)cccc2Cl)cn1 | 20.25% | -2.44% | -14.35% | 6.22% | 3.4% | 18.5% |
| CC1(C)c2ccccc2-c2nc3ccccc3cc2C1O (centres undefined) | 15.31% | 7.67% | -1.43% | 14.38% | 9.47% | -10.94% |
| COc1cc(NC(C)=O)c2ncccc2c1Br | 8.44% | -11.34% | 10.55% | 15.6% | 6.33% | -16.73% |
| O=C(O)/C=C/C(=O)N1Cc2cc3ccccc3nc2C1 | 3.21% | -0.11% | -4.23% | 9.8% | 1.99% | -3.38% |
| CCCOc1ccc(-c2nc(-c3ccc(N)cc3)cs2)cc1 | 6.42% | 13.93% | 2.89% | 4.45% | 5.55% | -3.2% |
| COc1cc(/N=N/c2cccc(S(N)(=O)=O)c2)c2ccccc2c1N | -2.34% | 3.92% | -3.15% | 14.2% | 0.44% | -17.61% |
| Nc1o[nH]c(=O)c1C1CCCCC1 | 7.44% | -3.3% | 16.54% | 10.69% | 1.7% | -0.63% |
| Cc1ccc(NC(=O)N2CCCCC2)cc1[N+](=O)[O-] | 0.24% | -10.39% | 3.85% | 3.41% | 6.56% | -11.71% |
| Cc1cc2c(cc1C)NC1=C(O)C(c3cccc(O)c3)OC1=N2 (centres undefined) | 3.69% | 4.58% | -10.78% | 28.82% | 3.61% | -0.13% |
| CN1C(=C=Cc2cc(I)c(O)c(I)c2)C(C)(C)c2ccccc21 | 20.66% | 1.84% | 10.92% | 7.2% | 6.34% | 5.51% |
| NC(=O)c1cc(Br)cc(C2CCCCC2)c1O | 12.02% | -1.26% | 2.39% | 15.38% | 2.63% | -10.76% |
| O=S(=O)(O)c1ccc(/N=N/c2ccccc2)cc1 | -3.11% | 7.18% | 5.47% | 7.84% | 2.54% | -15.64% |
| O=C1NC(=S)S/C1=C\c1ccccc1C(=O)O | -3.3% | -13.4% | 1.72% | 11.85% | 14.4% | -5.59% |
| [O-][n+]1nc2ccccc2c2ccccc21 | 3.86% | -1.94% | -9.04% | 13.55% | 6.35% | 8.25% |
| O=C(Nc1ccc2ccccc2c1)c1ccc(Cl)cc1Cl | 8.36% | -2.05% | 3.67% | -0.53% | -0.67% | -1.28% |
| COc1cc(C(=O)C(=O)c2cc(OC)c(O)c(OC)c2)cc(OC)c1O | 3.22% | 7.73% | -5.19% | 5.73% | 3.18% | 0.06% |
| O=[N+]([O-])C1C(c2ccccc2)C12c1ccccc1-c1ccccc12 (centres undefined) | 1.75% | -9.94% | 13.79% | -4% | -1.91% | -10.55% |
| CSc1ccc2c(c1)C(N1CCN(C)CC1)Cc1ccccc1S2.O=C(O)/C=C\C(=O)O (centres undefined) | -0.23% | -8.02% | 11.6% | 5.53% | 2.59% | -7.96% |
| Nc1c(Cl)cc(S(N)(=O)=O)cc1S(N)(=O)=O | 4.27% | 9.37% | 1.27% | 26.17% | 17.5% | -1.7% |
